High-throughput results as filed in PubChem.
Pf apPOL block: Pf-apPOL DNA polymerase inhibition; Recombinant Pf-apPOL, molecular beacon fluorescence, 1.5 h; 210,000 compounds, 0.25% hits; inhibition, % at 10 µM
mHTT CaM bind: inhibitors of human mutant huntingtin-calmodulin interaction. inhibition, % at 15 µM. P42858. 190,000 compounds, 3.6% hits. AlphaScreen His-mHTT/GST-CaM binding, luminescence
Of the large screens only hits and unclear results are named; the others gave an inactive call. Compounds with a hit are over-represented: about 3.5% of the library has one in this group of screens. No stated cut-off is given here; in the data, active means inhibition above about 50%; inactive means the rest.

COc1cccc(OCC(O)CN2CCN(c3ccccc3OC)CC2)c1 (stereo unspecified)	none
CCn1cc(C2=CCN(C(=O)Nc3ccc4c(c3)OCCO4)CC2)c2cccnc21	none
Cc1ccc(C(NC(=O)C(C)C)c2ccc3cccnc3c2O)cc1 (stereo unspecified)	mHTT CaM bind 100
c1ccc2c3c([nH]c2c1)CCCCCC3	none (no result: mHTT CaM bind)
O=C(O)c1cccc(Nc2nc(-c3ccccc3)cs2)c1	none
O=C(c1cccc(N2CCNC(c3ccccc3)C2)n1)N1CCN(c2ccc(F)cc2)CC1 (stereo unspecified)	mHTT CaM bind 51
CCN(CC)CCC(c1ccc(OC)cc1)c1c(O)cc(OC)cc1OC (stereo unspecified)	none
COc1ccc(C2CC(O)(c3ccccc3)Oc3cc(OC)cc(OC)c32)cc1 (stereo unspecified)	mHTT CaM bind 92.4
OC(CN1CCN(c2ccccn2)CC1)c1ccc2c(c1)OCO2 (stereo unspecified)	none
COc1ccc(C(=O)N2CCc3c(c(C(=O)NCc4ccccc4)nn3C)C2)cc1	mHTT CaM bind 56
C=CCn1c(COc2c(Br)cc(C)c3c2CCC3)n[nH]c1=S	none (no result: mHTT CaM bind)
COc1cccc2c1OC1(CCC(C)CC1)N1N=C(c3cccs3)CC21 (stereo unspecified)	none
Cc1c(-c2ccnc(-c3ccccc3)n2)sc2nc(C(F)(F)F)nn12	none (no result: mHTT CaM bind)
CC(C)c1ccc(N2CC(C(=O)NCc3ccncc3)CC2=O)cc1 (stereo unspecified)	none
C[n+]1ccc(/C=C/c2ccc3c(c2)OCO3)c2ccccc21	none
O=S(=O)(c1cccc(C(F)(F)F)c1)N1CCC(CN2CCCCCC2)CC1	mHTT CaM bind 98.5
Cc1ccc(-c2coc(-c3ccc(N)cc3)n2)c(C)c1	mHTT CaM bind 59
Cn1c(=O)[nH]c(=O)c2c1nc(Br)n2Cc1ccc([N+](=O)[O-])cc1	none
CN1CCN(S(=O)(=O)c2ccc(Br)s2)c2ccccc21	none
O=C(Nc1ncccn1)c1c[nH]c2c(Cl)cccc2c1=O	none
COc1cc(N=Cc2nc(-c3ccccc3F)oc2O)c(C(=O)O)cc1OC	none
COc1ccc(-c2nn(C)c(=O)c3ccccc23)cc1NS(=O)(=O)c1ccc(Cl)cc1	none
O=C(c1ccc(OCC2CCCN2C(=O)C2CC2)cc1)N1CCCC1 (stereo unspecified)	none
O=C(c1ccc(F)c(F)c1)N1CC(C(=O)N2CCc3ccccc3C2)C1	none
CC(=O)Oc1ccc2cc(-c3coc4cc(C)cc(C)c34)c(=O)oc2c1	none
Cc1nc2c(SCC(=O)NCc3ccco3)nnc(-c3ccccc3)c2s1	mHTT CaM bind 53
COc1ccc(Br)cc1C(=O)Nc1cccc(-c2nc3ncccc3o2)c1	none
O=C(Nc1ccccc1O)/C(=C1\Nc2ccc([N+](=O)[O-])cc2N1)[N+](=O)[O-]	none
Cc1c(Cc2ccccc2)[nH]c2ccccc12	mHTT CaM bind 100
COc1ccc(N)cc1-n1c(C)ccc1C	mHTT CaM bind 76
COc1ccc(-c2ccc3nc(N4CCC(C(=O)NC(C)C)CC4)sc3n2)cc1	none
COc1cccc(C(=O)N2CCc3c(c(COCc4ccccc4C)nn3C)C2)c1	none
CNC(=O)CC1CCN(c2ccnc(NC)n2)CC1	Pf apPOL block 93
CNC(=O)Nc1ccc(C2(C(=O)N3CCN(c4ccccc4)CC3)CCC2)cc1	none
Cc1ccc(Cl)c(OCC(O)Cn2c(C)nc3ccccc32)c1 (stereo unspecified)	none
CCC(=O)N1CCN(c2nc3c(s2)CC(C(=O)NCc2cccc(C)c2)CC3)CC1 (stereo unspecified)	none
COc1ccc2c(c1)-c1onc(C(=O)N3CCCCC3C)c1CC2 (stereo unspecified)	none
CCOC(=O)c1cc(C(=O)OC)c(C)nc1NCc1ccc2c(c1)OCO2	none (no result: mHTT CaM bind)
Cc1ccc(C)c(Cc2c(C)nc3c(C(=O)NC4CC4)cnn3c2C)c1	mHTT CaM bind 53
CC(=Cc1ccccc1)C=C1SC(=S)N(C(Cc2ccccc2)C(=O)O)C1=O (stereo unspecified)	mHTT CaM bind 85
COC(=O)c1cnc2nc(C)ccc2c1Nc1ccc(Cl)cc1F	none
CCOc1ccc(-c2ccc(=O)n(CCNC(=O)c3ccccn3)n2)cc1	none
Brc1ccc2[nH]c3c(c2c1)CCCCC3	mHTT CaM bind 53 (no result: Pf apPOL block)
COc1ccc(C2=NN3C(C2)c2cccc(OC)c2OC32CCCCC2)cc1 (stereo unspecified)	none
CCN(CC)c1ccc(C2C(C(=O)Nc3ccccn3)=C(C)NC3=C2C(=O)CCC3)cc1 (stereo unspecified)	none
CCOc1ccccc1NC(=O)C1c2cc(OC)c(OC)cc2C(=O)N2CCc3ccccc3C12 (stereo unspecified)	mHTT CaM bind 54
COc1ccc(C(NC(=O)CCc2ccccc2)c2ccc3cccnc3c2O)cc1OC (stereo unspecified)	mHTT CaM bind 100
Cc1cc(S(=O)(=O)N2CCN(C)C(c3ccc(F)cc3)C2)ccc1F (stereo unspecified)	none
N#Cc1ccc(C(=O)Nc2cnc(N3CCCCCC3)nc2)cc1	none
CC(=O)COc1ccc2c(c1)OC(=CC=Cc1ccccc1)C2=O	mHTT CaM bind 88
COc1ccccc1C1Nc2ccccc2NC2=C1C(=O)CC(c1ccc(Cl)cc1)C2 (stereo unspecified)	none
CC1CCn2c(nc3cc(C(=O)NCCc4ccccc4Cl)ccc32)C1 (stereo unspecified)	none
O=C1CCC[C@@H]2[C@@H](Cc3ccccc3)[C@@H](Nc3ccccc3)C[C@@H]3CCN1[C@@H]32	mHTT CaM bind 70
COc1ccc(C(=O)N2CCC(N3CCCCCC3)CC2)cc1	none
COc1ccc(C(=O)Oc2ccc3c4c(c(=O)oc3c2)CCCC4)cc1	none
OCCOCCNc1ncnc2c1c(-c1ccccc1)cn2-c1cccc(C(F)(F)F)c1	none
Cc1ccc(S(=O)(=O)N2CCCC(C)(C(=O)NCc3ccc(F)cc3)C2)cc1 (stereo unspecified)	none
CC(C)C(=O)NC(/C=C/c1ccccc1)c1cc([N+](=O)[O-])c2cccnc2c1O (stereo unspecified)	none
O=C(NCc1cc(F)cc(F)c1)C1CCN(c2cc(N3CCSCC3)ncn2)CC1	none
CCNC(=O)c1coc(CN2CCN(c3ccc(Cl)cc3)CC2)n1	none
N#Cc1c(N)nc2c(sc3nc4c(cc32)CCC4)c1-c1ccc(Br)cc1	none (no result: Pf apPOL block)
O=C(O)CCC(=O)Nc1nc2n(n1)C(c1ccccc1)C=C(c1ccccc1)N2 (stereo unspecified)	none
O=C(CC1CCN(C(=O)C2CCCCC2)CC1)NC1CCCC1	none
Cc1ccc(N=Cc2[nH]c3ccc(Br)c(Cl)c3c2O)cc1C	none
O=C(O)CCc1ccc(-c2cccs2)n1-c1ccc(F)cc1	none
COc1ccc(Cl)cc1NC(=O)CSCc1ccco1	none (no result: mHTT CaM bind)
COc1ccc(NC(NC(=O)c2ccc(Cl)cc2)C(Cl)(Cl)Cl)cc1 (stereo unspecified)	mHTT CaM bind 57
CC(C)c1ccc(CN2CC(C(=O)Nc3ccccc3)CC2=O)cc1 (stereo unspecified)	none
CCC(=O)N(C)CC(=O)N1N=C(c2ccc(C)c(C)c2)CC1c1ccccc1 (stereo unspecified)	mHTT CaM bind 56
Cn1c(=O)c2c(-c3ccccc3)n(-c3ccc(F)cc3)cc2n(C)c1=O	Pf apPOL block 75
O=C(NC1CCCCC1)C1CCN(c2nc3ccccc3[nH]2)CC1	none
CC(=O)NC(c1ccccc1)c1cc(Cl)c2cccnc2c1O (stereo unspecified)	mHTT CaM bind 100.0
O=C(CSc1cccc2cccnc12)NCc1ccccc1	none
O=C1C=CC2=C3c4cc(O)c(O)cc4CC3(O)COC2=C1O (stereo unspecified)	Pf apPOL block 50 (no result: mHTT CaM bind)
Cc1ccc(-n2cc3c(c2-c2ccccc2)c(=O)n(C)c(=O)n3C)cc1	none
O=S(=O)(c1ccc(Cl)c(S(=O)(=O)N2CCOCC2)c1)N1CCOCC1	none
O=C(CC[n+]1cccc(/C=N/O)c1)NCc1ccccc1	none
COc1cccc(C2C=C(c3ccc(C)cc3)Nc3ncnn32)c1OC (stereo unspecified)	none
